Measured values from PubChem BioAssay AID686978 (National Center for Advancing Translational Sciences (NCATS), 2013).
Hit rate of the full screen: of about 420,000 compounds, about 64,000 (15%) were called active. Another 27% or so got no clear call; they are omitted. The call rests on the fitted dose curve; in most records, active means well fitted inhibition curve with a large enough effect; inconclusive means small, poorly fitted or top-dose-only effect; inactive means flat fitted curve, though single readings scatter. These entries were drawn from the full list. A call without a number means that no potency is given here.

Experiment: qHTS for Inhibitors of human tyrosyl-DNA phosphodiesterase 1 (TDP1): qHTS in cells in absence of CPT; further: nearly all actives have a fitted effect of over 55% in size
Details: DT40 Tdp1-/- hTDP1 cells, no CPT, ATP luminescence, 48 h; activity change, negative = growth inhibition: at 46.2 µM (top of the series)
Procedure, shortened: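 Camptothecin absent (DMSO only). Human TDP1-complemented DT40 knockout cells, 400 cells/well, 37 °C for minimum 48 hr; ATP measured via CellTiter-Glo, 30 min dark incubation, luminescence.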
Potency means the concentration at half of the fitted maximal effect.

Compound	Potency
Cc1ccc2nc(NC(=O)C3CCN(S(=O)(=O)c4ccc5c(c4)oc(=O)n5C)CC3)sc2c1	14.6 µM (active)
COc1ccc(F)cc1S(=O)(=O)NCC(c1ccc2c(c1)OCO2)N1CCN(C)CC1 (centres undefined)	inactive
N#CCc1c(C#N)c(N)nc(N2CCCC2)c1C#N	inactive
COC(=O)C[C@H]1C[C@@H]2c3cc(N(C)C)ccc3O[C@@H]2[C@H](CO)O1	inactive
Cc1nc2ccc(S(=O)(=O)N(C)CC(=O)NC(C)c3ccccc3)cc2s1 (centres undefined)	inactive
COc1ccc(S(=O)(=O)NCc2cccn2Cc2cccc(C)c2)cc1	inactive
CC(=O)/C(=N\Nc1ccc(Cl)cc1Cl)Sc1cccc2cccnc12	4.11 µM (active)
O=C(O)C(CCc1ccccn1)c1ccccc1 (centres undefined)	inactive
CSc1nc(-c2ccco2)nn1C(=O)CCc1ccccc1	inactive
CSc1ccc(/C=N/N2CCN(Cc3ccccc3Cl)CC2)cc1	inactive
CCn1cc(C(=O)OCC(=O)Nc2cccc(C)c2)c(=O)c2ccc(C)nc21	inactive
O=C(Nc1ccnn1C1CCN(Cc2cccc(OCCO)c2)CC1)C1CCCC1	inactive
C=C(C)CNC(=S)/N=c1\scc(C)n1CC	20.6 µM (active)
CCCCOc1ccc(Cn2c(=O)oc3ccc(C)cc32)cc1OC	14.6 µM (active)
CS(=O)(=O)NCc1ccc(C(=O)NCc2ccccc2)cc1	inactive
COc1ccc(-c2nc3nc(C)cc(C)n3c2Nc2c(C)cccc2C)cc1	18.4 µM (active)
COc1ccc(/C=C/c2ccnc3ccccc23)cc1OC	12.6 µM (active)
O=S1(=O)CCO[C@H]2Cc3ccccc3[C@H]2N1Cc1ccccc1	inactive
Cc1nn(-c2ccccc2)c(CC(C)(C)C(=O)O)c1C(=O)O	inactive
COc1ccc(NS(=O)(=O)c2ccc(N3CCN(CCO)CC3)c([N+](=O)[O-])c2)cc1	3.66 µM (active)
Cn1cc(/C=C/C(=O)N2CCCC(C(=O)c3ccc(C(F)(F)F)cc3)C2)cn1 (centres undefined)	inactive
CCOC(=O)c1ccc(NC(=O)c2c(NCc3cccs3)sc3c2CCCC3)cc1	20.6 µM (active)
O=[N+]([O-])c1ccc(Sc2n[nH]c(-c3ccco3)n2)nc1	inactive
C=CCc1cccc2cc(C(=O)OCC)c(=O)oc12	inactive
Cn1c(SCC(=O)Nc2ccc(N3CCOCC3)cc2)nnc1C(F)(F)F	inactive
O=C(COc1ccccc1)Nc1cc2c3c(c1)CC(=O)N3CCC2	inactive
Cc1ccccc1OCC(O)CN1CCN(c2ccccn2)CC1 (centres undefined)	inactive
COc1cc(NC(=O)CCNC(=O)Cn2ccc3ccccc3c2=O)cc(OC)c1OC	inactive
O=C(Nc1ccccn1)C1CCN(S(=O)(=O)c2ccccc2)CC1	inactive
